Results taken from PubChem BioAssay (NCATS).
Records with an inconclusive call do not appear. Calls of active or inactive are those of the source. Unless noted, calls come from the whole dose curve; as a rule, active = well fitted curve in the direction sought with a large enough effect; inconclusive = small, poorly fitted or top-dose-only effect, or another doubt; inactive = no such curve, though single readings can be large; an effect the other way counts as inactive or inconclusive.

Tests used:
[1] = Validation of Assay for Modulators of Lamin A Splicing (AID 1459; active = well fitted curve in the direction sought with a large enough effect in the signal ratio; the % refers to the signal ratio;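 note: cells exposed to compound for two days before reading; 0% is about no effect; ratio rise marks activators and ratio drop marks inhibitors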)
Summary of the method: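 Splicing correction is reported by an EGFP-containing lamin A minigene in stably transfected S3 HeLa cells, while DsRed2 controls for viability and nonspecific signal. Cells are exposed to compounds for 48 hrs before the GFP over RFP ratio is taken.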

[2] = qHTS Assay for Lipid Storage Modulators (AID 1519; calls by dose curve; for activity change, negative = inhibition: % is set by controls: 0 for no effect and ±100 for the full control effect); details: Drosophila S3 cells, BODIPY lipid droplet/cell ratio, laser cytometry, cells loaded with oleic acid
Summary of the method: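 Cells seeded at 5,000 per well were treated with compounds over a concentration series and loaded with oleic acid (400 uM, as added). Lipid droplet fluorescence (488 nm excitation, 500-530 nm channel) was read by laser-scanning cytometry and normalized to 20 uM Triacsin C.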

[3] = biological target: DNA repair nuclease/redox regulator APEX1 (Homo sapiens) (UniProt P27695); assay: qHTS Validation Assay for Inhibitors of the Human Apurinic/apyrimidinic Endonuclease 1 (APE1) (AID 1705;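 note: TAMRA fluorescence gain over two minutes as APE1 cuts a quenched THF abasic duplex; % is set by controls: 0 for no effect and ±100 for the full control effect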)
Sequence of DNA repair nuclease/redox regulator APEX1 (Homo sapiens) (P27695 whole entry, looked up): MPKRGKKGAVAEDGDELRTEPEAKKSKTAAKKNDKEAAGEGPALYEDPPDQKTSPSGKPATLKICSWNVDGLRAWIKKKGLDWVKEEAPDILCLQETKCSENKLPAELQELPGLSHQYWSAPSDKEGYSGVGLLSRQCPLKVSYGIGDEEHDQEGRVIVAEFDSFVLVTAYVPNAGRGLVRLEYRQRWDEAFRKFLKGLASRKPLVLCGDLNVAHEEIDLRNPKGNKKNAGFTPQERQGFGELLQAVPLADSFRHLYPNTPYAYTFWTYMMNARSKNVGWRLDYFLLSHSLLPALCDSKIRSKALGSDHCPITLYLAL
Summary of the method: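 Endonuclease activity of human APE1 is followed as dequenching when the enzyme incises a tetrahydrofuran abasic site in a short duplex labelled 5'-TAMRA/3'-BHQ-2 (50 nM final), after 15 min enzyme–compound preincubation at room temperature.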

[4] = qHTS for differential inhibitors of proliferation of Plasmodium falciparum line 7G8 (AID 1815);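 note: potency is the fitted concentration of half-maximal effect; parasite growth measured after three days of incubation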
[5] = qHTS for differential inhibitors of proliferation of Plasmodium falciparum line Dd2 (AID 1882); details: Potency: Plasmodium falciparum Dd2 proliferation inhibition;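 note: plate controls were DMSO vehicle for no effect and 0.29 µM artemisinin for full effect; nearly all actives have a fitted effect of over 65% in size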
Summary of the method: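 Dd2-infected erythrocytes (0.3% parasitemia, 2.5% hematocrit final) incubated with compound 72 h at 37 C, 5% CO2; lysed with saponin/Triton buffer containing SYBR Green I, incubated overnight in the dark, then read by fluorescence (485/535 nm). Normalized to 0.29 uM artemisinin and DMSO.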

[6] = qHTS for differential inhibitors of proliferation of Plasmodium falciparum line W2 (AID 1883); details: Potency: Plasmodium falciparum W2 proliferation inhibition;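 note: potency is the fitted concentration of half-maximal effect; parasites grown with compound for 72 h before lysis and staining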
[7] = biological target: ATP-dependent DNA helicase Q1 (Homo sapiens) (UniProt P46063); assay: qHTS Validation Assay for Inhibitors of RecQ-Like Dna Helicase 1 (RECQ1) (AID 2353);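 note: plate controls were DMSO vehicle for no effect and enzyme-free control for full effect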
Sequence of ATP-dependent DNA helicase Q1 (Homo sapiens) (P46063 whole entry, looked up): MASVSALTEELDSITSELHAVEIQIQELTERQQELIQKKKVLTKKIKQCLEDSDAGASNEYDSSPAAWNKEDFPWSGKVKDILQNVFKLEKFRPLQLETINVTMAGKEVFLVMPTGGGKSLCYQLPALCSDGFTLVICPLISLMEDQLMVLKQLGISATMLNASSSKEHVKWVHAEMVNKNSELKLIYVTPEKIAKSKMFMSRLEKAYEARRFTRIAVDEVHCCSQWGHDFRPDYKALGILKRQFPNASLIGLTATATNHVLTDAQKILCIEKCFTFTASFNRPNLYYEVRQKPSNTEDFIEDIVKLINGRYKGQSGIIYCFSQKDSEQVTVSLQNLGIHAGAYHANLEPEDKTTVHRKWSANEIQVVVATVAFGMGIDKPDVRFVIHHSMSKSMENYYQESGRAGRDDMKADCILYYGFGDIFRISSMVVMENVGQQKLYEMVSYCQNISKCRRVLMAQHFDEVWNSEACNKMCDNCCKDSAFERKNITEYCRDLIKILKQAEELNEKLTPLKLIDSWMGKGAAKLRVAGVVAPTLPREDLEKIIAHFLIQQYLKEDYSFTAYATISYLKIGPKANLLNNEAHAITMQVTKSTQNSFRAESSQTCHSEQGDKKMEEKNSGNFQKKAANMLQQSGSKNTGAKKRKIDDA
Summary of the method: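 50 nM RECQ1T1 preincubated 15 min with compound in Tris pH 8.0 buffer with MgCl2, DTT, Tween-20 and 2.5 ug/ml poly(dI-dC); started with 200 nM TAMRA/BHQ-2 forked duplex and 2 mM ATP. Unwinding read as fluorescence (525/598 nm), two reads 2 h apart.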

[8] = biological target: RecQ-like DNA helicase BLM (Homo sapiens) (UniProt P54132); assay: qHTS Validation Assay for Inhibitors of Bloom's syndrome helicase (BLM) (AID 2364);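 note: plate controls were DMSO vehicle for no effect and enzyme-free control for full effect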
Summary of the method: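 50 nM BLM preincubated 15 min at room temperature with compound in pH 8.0 Tris buffer containing 2.5 ug/ml poly(dI-dC); started with 200 nM TAMRA/BHQ-2 forked duplex and 2 mM ATP (final). Unwinding read as TAMRA fluorescence increase, two reads 2 h apart.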

[9] = Quantitative high throughput screen for delayed death inhibitors of the malarial parasite plastid, 48 hour incubation (AID 488752); note: % is set by controls: 0 for no effect and ±100 for the full control effect; nearly all actives have a fitted effect of over 65% in size
Summary of the method: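 Erythrocytes infected with firefly luciferase-expressing P. falciparum (2% hematocrit, 0.1% parasitemia) cultured with compound for 48 h at 37 C, 5% CO2, in RPMI 1640/0.5% Albumax. Growth inhibition read as loss of luminescence.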

[10] = biological target: M-phase phosphoprotein 8 (Homo sapiens) (UniProt Q99549); assay: qHTS Validation Assay for Inhibitors for MPP8 Chromodomain Interactions with Methylated Histone Tails (AID 488949);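 note: AlphaScreen signal from MPP8 chromodomain bound to biotinylated H3K9me3 peptide; top concentration of the series differs between compounds; % is set by controls: 0 for no effect and ±100 for the full control effect; nearly all actives have a fitted effect of over 55% in size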
Sequence of M-phase phosphoprotein 8 (Homo sapiens) (Q99549 whole entry, looked up): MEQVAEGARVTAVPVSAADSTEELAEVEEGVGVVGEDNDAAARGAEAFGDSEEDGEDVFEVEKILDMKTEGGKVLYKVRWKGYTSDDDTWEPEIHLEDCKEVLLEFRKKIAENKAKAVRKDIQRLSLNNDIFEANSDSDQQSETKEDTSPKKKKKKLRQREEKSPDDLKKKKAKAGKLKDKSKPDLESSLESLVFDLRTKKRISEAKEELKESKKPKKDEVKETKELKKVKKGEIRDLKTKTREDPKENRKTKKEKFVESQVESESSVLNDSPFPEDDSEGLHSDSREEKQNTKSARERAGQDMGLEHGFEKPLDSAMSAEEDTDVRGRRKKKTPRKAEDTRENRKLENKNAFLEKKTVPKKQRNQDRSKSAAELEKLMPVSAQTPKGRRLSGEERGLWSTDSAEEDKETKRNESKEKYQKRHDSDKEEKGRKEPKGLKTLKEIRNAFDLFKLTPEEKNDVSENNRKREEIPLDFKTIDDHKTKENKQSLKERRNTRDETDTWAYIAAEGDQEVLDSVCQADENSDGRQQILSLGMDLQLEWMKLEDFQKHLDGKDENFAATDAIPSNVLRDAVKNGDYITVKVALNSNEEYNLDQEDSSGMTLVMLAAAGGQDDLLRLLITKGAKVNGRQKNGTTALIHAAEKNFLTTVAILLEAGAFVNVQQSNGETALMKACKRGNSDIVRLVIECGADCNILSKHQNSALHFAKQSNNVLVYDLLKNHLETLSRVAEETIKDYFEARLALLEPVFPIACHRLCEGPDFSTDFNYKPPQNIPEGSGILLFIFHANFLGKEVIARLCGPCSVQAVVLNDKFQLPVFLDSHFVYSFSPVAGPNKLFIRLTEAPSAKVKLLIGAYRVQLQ
Summary of the method: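 Disruption of the preformed MPP8–trimethyl-H3K9 peptide complex (both 50 nM, 30 min, RT) is measured after 30 min compound exposure, using AlphaScreen proximity beads; aurintricarboxylic acid titration serves as plate control.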

[11] = biological target: Thyrotropin receptor (Homo sapiens) (UniProt P16473); assay: qHTS Assay for Antagonists of the Thyroid Stimulating Hormone Receptor (AID 488980); note: 0% is about no effect
Sequence of Thyrotropin receptor (Homo sapiens) (P16473 whole entry, looked up): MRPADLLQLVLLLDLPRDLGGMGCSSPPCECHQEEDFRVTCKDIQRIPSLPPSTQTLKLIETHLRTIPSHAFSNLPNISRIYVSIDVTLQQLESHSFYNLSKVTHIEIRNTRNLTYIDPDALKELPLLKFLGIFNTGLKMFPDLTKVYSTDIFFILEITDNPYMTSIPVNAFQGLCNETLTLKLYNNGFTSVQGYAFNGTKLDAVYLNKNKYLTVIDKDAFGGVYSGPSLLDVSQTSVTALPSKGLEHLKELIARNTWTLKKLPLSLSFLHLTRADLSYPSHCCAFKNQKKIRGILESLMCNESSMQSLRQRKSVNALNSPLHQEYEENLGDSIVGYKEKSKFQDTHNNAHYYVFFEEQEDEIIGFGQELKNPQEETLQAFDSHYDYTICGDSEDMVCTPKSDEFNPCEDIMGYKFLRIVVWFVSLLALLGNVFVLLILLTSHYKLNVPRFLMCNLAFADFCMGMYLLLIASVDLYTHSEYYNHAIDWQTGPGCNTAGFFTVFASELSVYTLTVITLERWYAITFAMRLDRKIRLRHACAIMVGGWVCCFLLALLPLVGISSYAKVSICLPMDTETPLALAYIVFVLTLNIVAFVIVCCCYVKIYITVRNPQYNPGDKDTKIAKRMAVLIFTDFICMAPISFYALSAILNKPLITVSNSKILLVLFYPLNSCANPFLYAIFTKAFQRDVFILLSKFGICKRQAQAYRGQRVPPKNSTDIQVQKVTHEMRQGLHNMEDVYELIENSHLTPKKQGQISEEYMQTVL
Summary of the method: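 Cells expressing human TSHR (HEK293) are dispensed in HBSS/HEPES containing 70 uM RO 20-1724, compound is added, then TSH at EC80 (4 nM final). Antibody in lysis buffer follows, 30 minutes at room temperature before HTRF detection.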

[12] = biological target: Thyrotropin-releasing hormone receptor (Homo sapiens) (UniProt P34981); assay: qHTS for Small Molecule Agonists and Allosteric Enhancers of Human TRH Receptor: Validation Screen for Agonists (AID 493127;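 active = calcium activation more than 3 SD above the typical response in the agonist read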; note: 0% is about no effect); details: TRH receptor agonist cell assay; at 2 µM; stronger effect = higher value
Sequence of Thyrotropin-releasing hormone receptor (Homo sapiens) (P34981 whole entry, looked up): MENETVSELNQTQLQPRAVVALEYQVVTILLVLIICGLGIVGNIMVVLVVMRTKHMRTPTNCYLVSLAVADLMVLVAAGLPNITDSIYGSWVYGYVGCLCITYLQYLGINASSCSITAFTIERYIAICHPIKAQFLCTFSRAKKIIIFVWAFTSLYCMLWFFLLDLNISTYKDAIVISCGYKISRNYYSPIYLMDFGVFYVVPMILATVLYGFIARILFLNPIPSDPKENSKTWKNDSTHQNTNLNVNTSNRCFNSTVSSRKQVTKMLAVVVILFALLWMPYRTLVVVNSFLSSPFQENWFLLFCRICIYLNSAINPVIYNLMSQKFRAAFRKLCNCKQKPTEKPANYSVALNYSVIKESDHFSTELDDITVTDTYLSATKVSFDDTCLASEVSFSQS
Summary of the method: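 TRHR cells loaded with fluo-8 calcium dye; FDSS kinetic fluorescence (Ex 480/Em 530) read at 1 s/cycle after 23 nL compound addition. Agonist-mode calcium response recorded before the 10 nM TRH (EC20) addition.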

[13] = biological target: Galactokinase (Homo sapiens) (UniProt P51570); assay: qHTS Validation Assay for Inhibitors of Human Galactokinase (GALK) (AID 493189); note: 0% is about no effect
Sequence of Galactokinase (Homo sapiens) (P51570 whole entry, looked up): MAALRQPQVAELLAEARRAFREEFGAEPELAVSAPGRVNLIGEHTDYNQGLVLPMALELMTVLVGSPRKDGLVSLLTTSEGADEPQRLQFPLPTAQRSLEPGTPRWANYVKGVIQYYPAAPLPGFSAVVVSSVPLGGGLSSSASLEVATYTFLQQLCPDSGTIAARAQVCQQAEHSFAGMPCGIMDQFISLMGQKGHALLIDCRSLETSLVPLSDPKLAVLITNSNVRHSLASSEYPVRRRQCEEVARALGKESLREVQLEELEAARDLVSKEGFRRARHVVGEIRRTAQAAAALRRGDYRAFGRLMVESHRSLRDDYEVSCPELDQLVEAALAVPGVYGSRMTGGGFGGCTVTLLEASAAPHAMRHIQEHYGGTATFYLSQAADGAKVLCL
Summary of the method: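 Compounds were pin-transferred into ATP buffer, then GALK-galactose mix was added (final 5 nM enzyme, 100 uM galactose, 35 uM ATP). After 1 h at room temperature, remaining ATP was measured luminescently.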

[14] = Validation screen for small molecules that induce DNA re-replication in SW480 colon adenocarcinoma cells (AID 504364); note: 0% is about no effect
Summary of the method: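 SW480 cells (250/well) exposed 48 h at 37 C, 5% CO2, then Hoechst-stained 40 min. Nuclear DNA content imaged by fluorescence scanning (405 nm excitation, 500-530 nm emission); re-replication scored as increased nuclei with elevated intensity.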

[15] = biological target: DNA dC->dU-editing enzyme APOBEC-3G (Homo sapiens) (UniProt Q9HC16); assay: qHTS for inhibitors of Vif-A3G interactions: Validation (AID 588379); note: 0% is about no effect
Sequence of DNA dC->dU-editing enzyme APOBEC-3G (Homo sapiens) (Q9HC16 whole entry, looked up): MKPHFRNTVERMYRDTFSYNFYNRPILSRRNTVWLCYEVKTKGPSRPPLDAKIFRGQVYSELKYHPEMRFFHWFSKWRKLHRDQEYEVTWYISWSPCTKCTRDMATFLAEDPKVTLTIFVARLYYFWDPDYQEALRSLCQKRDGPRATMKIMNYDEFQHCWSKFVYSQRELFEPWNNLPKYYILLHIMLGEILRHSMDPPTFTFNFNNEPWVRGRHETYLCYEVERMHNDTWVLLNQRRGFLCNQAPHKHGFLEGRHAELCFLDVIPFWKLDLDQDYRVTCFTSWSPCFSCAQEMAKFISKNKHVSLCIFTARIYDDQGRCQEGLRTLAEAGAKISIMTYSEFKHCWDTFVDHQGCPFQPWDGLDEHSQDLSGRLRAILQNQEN
Summary of the method: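 HeLa cells stably expressing Vif and A3G-eYFP, 700 cells/well, incubated overnight at 37 deg C, then exposed to compound overnight at 37 deg C. Inhibition of Vif-mediated degradation read as increased yellow fluorescence (Ex 488/Em 500-530) by laser-scanning cytometry.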

[16] = system: Zika virus NS2B-NS3 protease; assay: Primary screen GU AMC qHTS for Zika virus inhibitors (AID 1347154);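 note: 0% = no-inhibitor control and -100% = no-enzyme control; nearly all actives have a fitted effect of over 70% in size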
Summary of the method: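 Unlinked Zika NS2B hydrophilic domain–NS3 protease complex at 25 nM in 10 mM Tris-HCl pH 8.0, 0.01% Tween 20, with an AMC peptide substrate. Fluorescence change (340/450 nm) over 15 min at room temperature, normalized to controls, fitted to 4-parameter Hill.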

[17] = Primary qHTS for small molecule stabilizers of the endoplasmic reticulum resident proteome: Secreted ER Calcium Modulated Protein (SERCaMP) assay (AID 1508630); note: % is set by controls: 0 for no effect and ±100 for the full control effect
Summary of the method: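 GLuc-SERCaMP-expressing SH-SY5Y cells, pretreated 16 h with compound, are challenged with thapsigargin to empty ER calcium stores; after 4 h, coelenterazine is added directly to the medium and luminescence is imaged.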

NCCCCCCNS(=O)(=O)c1cccc2c(Cl)cccc12
active: Potency [4] 11.2 µM | Potency [6] 12.6 µM
13.8%: max response ([2]; measured here: cell count channel max response)
16.8%: max response ([2]; measured here: lipid channel max response)
inactive: outcome [1] | activity change, negative = inhibition ([2]; at 57.5 µM (top of the series)) 3.12% | Potency [3] | Potency [5] | Potency [7] | Potency [8] | Potency [9] | Potency [10] | outcome [11] | activation [12] 2.44% | outcome [13] | outcome [14] | Potency [15] | Potency [16] | Potency [17]
